proKLK7 act: activators of human kallikrein-7 zymogen | P49862 | purified proKLK7, EDANS-DABCYL substrate fluorescence; 100% is mature enzyme control, 0% vehicle | activation, % at 7 µM | 0.9% of 370,000 active;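 active = activation above the mean of all tested compounds plus 3 SD, computed per campaign excluding outliers beyond control limits, cut at about 13% in these data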
ADAM10 inh: inhibits human ADAM10 | O14672 | recombinant ADAM10, EDANS/DABCYL FRET peptide cleavage, 3 h | inhibition, % at 7 µM | 0.62% of 370,000 active | AID 720582;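 active = inhibition above a per-campaign cutoff equal to the mean of compounds falling between control-based bounds plus 3 SD, cut at about 20% in these data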;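 note: 0% = DMSO wells while the 100% control is not disclosed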
ADAM17 inh: inhibitors of human ADAM17; recombinant ADAM17, EDANS/DABCYL FRET peptide cleavage; AID 720648; 0.83% of 370,000 active; inhibition, % at 6.95 µM; P78536;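 active = inhibition above the mean of compounds lying between control limits plus 3 SD, set per campaign, cut at about 8.5% in these data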;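 note: 0% = DMSO-only wells as the low control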
PLC-gamma1 inh: blocks human PLC-gamma1 enzyme activity | P19174 | purified PLC-gamma1, fluorogenic substrate, fluorescence | inhibition, % at 12.2 µM | 0.84% of 370,000 active | AID 720700; in the data active = inhibition above about 9.5%
sPLA2-III inh: Blocks human group III sPLA2 activity; Q9NZ20; QFRET BODIPY PC-A2 liposome hydrolysis, fluorescence; inhibition, % at 12.2 µM; 0.56% of 370,000 active;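 active = inhibition above mean plus 3 SD of compounds lying within the high and low control bounds, cut at about 19% in these data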;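 note: 0% = median of test compound wells and 100% = no enzyme DMSO wells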
PLCb3 inh: inhibitors of human phospholipase C beta3 | Q01970 | Purified PLC-beta3, fluorogenic substrate, fluorescence | inhibition, % at 12.2 µM | 0.18% of 370,000 active | AID 720704; in the data active = inhibition above about 11%;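 note: 0% = median of compound wells on plate and 100% = full blocker control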
Target sequence (Q01970 whole entry, looked up): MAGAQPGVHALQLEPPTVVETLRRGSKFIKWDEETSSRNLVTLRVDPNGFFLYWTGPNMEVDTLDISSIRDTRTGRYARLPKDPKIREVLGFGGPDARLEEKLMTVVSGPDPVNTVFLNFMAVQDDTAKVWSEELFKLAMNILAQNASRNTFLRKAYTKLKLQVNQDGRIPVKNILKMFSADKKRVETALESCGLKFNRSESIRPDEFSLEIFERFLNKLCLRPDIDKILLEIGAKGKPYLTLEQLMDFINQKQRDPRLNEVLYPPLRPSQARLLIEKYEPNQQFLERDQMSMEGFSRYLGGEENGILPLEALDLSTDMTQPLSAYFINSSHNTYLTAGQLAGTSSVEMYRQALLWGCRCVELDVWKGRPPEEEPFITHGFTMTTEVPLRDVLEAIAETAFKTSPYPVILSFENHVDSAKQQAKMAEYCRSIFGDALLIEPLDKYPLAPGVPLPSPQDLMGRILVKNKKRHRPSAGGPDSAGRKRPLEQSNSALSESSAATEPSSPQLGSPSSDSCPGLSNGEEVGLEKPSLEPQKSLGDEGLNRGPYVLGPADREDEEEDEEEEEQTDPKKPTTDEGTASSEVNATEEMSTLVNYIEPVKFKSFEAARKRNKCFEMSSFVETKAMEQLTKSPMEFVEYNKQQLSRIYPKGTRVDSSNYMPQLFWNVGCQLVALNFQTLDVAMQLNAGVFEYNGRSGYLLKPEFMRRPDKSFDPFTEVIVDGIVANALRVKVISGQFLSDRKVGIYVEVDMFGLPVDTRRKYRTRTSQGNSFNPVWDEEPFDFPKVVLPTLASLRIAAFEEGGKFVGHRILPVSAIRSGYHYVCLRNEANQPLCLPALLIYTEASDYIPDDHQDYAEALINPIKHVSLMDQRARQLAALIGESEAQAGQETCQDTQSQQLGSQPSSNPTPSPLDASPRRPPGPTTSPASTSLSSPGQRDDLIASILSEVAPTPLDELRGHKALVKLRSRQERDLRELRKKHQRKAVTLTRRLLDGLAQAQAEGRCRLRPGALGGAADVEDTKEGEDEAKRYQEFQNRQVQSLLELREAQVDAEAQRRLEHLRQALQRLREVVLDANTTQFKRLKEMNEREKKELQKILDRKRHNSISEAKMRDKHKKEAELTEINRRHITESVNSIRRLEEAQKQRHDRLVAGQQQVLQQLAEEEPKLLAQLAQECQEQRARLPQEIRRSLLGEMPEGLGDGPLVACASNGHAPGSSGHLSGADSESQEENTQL
ADAM10 ctr: counter-screen for ADAM17 exosite inhibitors: inhibitors of human ADAM10. shares compounds with ADAM17 inh. recombinant ADAM10, EDANS/DABCYL FRET peptide cleavage, 3 h. inhibition, % at 6.95 µM. 47% of 2,900 active;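 active = mean inhibition over the triplicate runs exceeds the activity threshold set in the earlier primary screen, cut at about 20% in these data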;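 note: 0% = DMSO wells and 100% = marimastat wells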
ADAM17 confirm: confirmation of inhibitors of human ADAM17; AID 743257; shares compounds with ADAM17 inh; recombinant ADAM17, EDANS/DABCYL QFRET peptide cleavage; inhibition, % at 6.95 µM; 65% of 2,900 active;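 active = mean inhibition across replicates above the hit cutoff set in the primary screen, cut at about 8.5% in these data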;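 note: 0% = DMSO wells and 100% = marimastat wells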
The depositor's hits bear a star; i = inactive; nt = not tested or not shown. In the library only some 3.4% were active in any assay of this set; here they are far more common.

SMILES | proKLK7 act | ADAM10 inh | ADAM17 inh | PLC-gamma1 inh | sPLA2-III inh | PLCb3 inh | ADAM10 ctr | ADAM17 confirm
CCOC(=O)[C@H]1[C@H]2COc3ccc(C)cc3[C@@H]2N2C(=O)c3cc(Br)ccc3NC(=O)[C@@]12C | 0 | 10 | 9.5* | 6 | 1 | 4 | 49* | 17*
COc1ccc(CC(=O)NCc2ccc3c(c2)cc(C)n3C)cc1 | 0 | -3 | -2 | -1 | 5 | -1 | nt | nt
COC(=O)c1cccc(N(C(=O)CNC(=O)c2ccco2)C(C(=O)NC2CCCC2)c2ccco2)c1 (stereo unspecified) | 0 | 3 | 8.8* | 3 | 2 | 8 | -3 | 2
O=C(CSCc1c(Cl)cccc1Cl)NN=C1CCCC1 | 0 | 10 | 3 | 4 | -3 | -5 | nt | nt
CCCCCCN1C[C@H](n2cc(C3CC3)nn2)[C@@H](O)C[C@@H]1c1ccc(C)cc1 | 0 | 13 | 15* | 4 | -19 | -8 | 17 | 8
NC(=O)c1nsc(C(=O)N(c2ccccc2)C(C(=O)NC2CCCC2)c2ccncc2)c1N (stereo unspecified) | 0 | -49 | -18 | -18 | -2 | -30 | nt | nt
Cc1cccc(CSCCNC(=O)c2ccc(N(C)S(=O)(=O)c3ccccc3)cc2)c1 | 0 | 19 | 11* | -1 | -30 | -4 | 23* | 12*
CCCCC(CC)C(=O)Oc1ccc(O)c(C(C)(C)C)c1 (stereo unspecified) | 0 | 14 | 12* | 4 | -20 | -2 | 16 | 7
COc1cc2cc(Br)cc(Br)c2nc1C | 0 | 13 | 10* | 2 | 3 | 5 | 21* | 13*
CC(OC(=O)c1ccc(NS(=O)(=O)c2ccc3[nH]c(=O)[nH]c3c2)cc1)C(=O)Nc1ccc(Cl)cc1 (stereo unspecified) | -1 | 11 | 4 | 2 | -39 | 2 | nt | nt
CN1CCSc2ccc(C(=O)NCc3cccc(Br)c3)cc21 | 10 | i | -462 | i | -1 | i | nt | nt
N#Cc1ccc(NCCCN2CCC(C(O)(c3ccccc3)c3ccccc3)CC2)cc1 | 1 | 2 | 0 | 2 | -27 | 4 | nt | nt
Cc1csc(=O)n1CCC(=O)OC(C)C(=O)NCc1ccccc1 (stereo unspecified) | 1 | 0 | -2 | 3 | -2 | 3 | nt | nt
Cc1ccc(SCC(=O)NNC(=O)c2ccccc2)c(C)c1 | -1 | 3 | 1 | 0 | -5 | -3 | nt | nt
CCOC(=O)[C@]12CCCCC/C=C\1N(CCc1ccc(Cl)cc1)C(=O)[C@H]2CC(=O)NCc1ccc(C)o1 | 0 | 5 | 9.4* | 4 | -6 | 4 | 5 | 3
O=S1(=O)c2cc(Cl)ccc2N2CCC[C@@H]2CN1Cc1ccc(Cl)c(Cl)c1 | -5 | -10 | -4 | -4 | 18 | -5 | nt | nt
CCCCCN(C(=O)CCc1cn(CCCCC)c2ccccc12)c1ccc(N(C)c2ccccn2)cc1 | 1 | -3 | -1 | -3 | -6 | -3 | nt | nt
Cc1coc2c1c(C)cc1oc(=O)c(CC(=O)NCC(=O)NCC(=O)O)c(C)c12 | 10 | i | -319 | i | -3 | i | nt | nt
COc1ccc(C(CCNCc2ccc(F)cc2)c2ccc(F)cc2)cc1 (stereo unspecified) | 0 | 2 | 0 | 5 | -6 | 4 | nt | nt
COC(=O)c1ccc(CSc2nc3c(c(=O)n2-c2ccc(C)cc2)SCC3)o1 | 0 | 19 | 12* | 7 | 14 | 10 | 12 | 6
CC(=O)Oc1ccc(N2C(=O)C3C4C=CC(O4)C3C2=O)cc1 (stereo unspecified) | 0 | -2 | 9.8* | 3 | 15 | 1 | 19 | 17*
S=C1NCN(CC2CC2)CN1 | 0 | -12 | -6 | 0 | 7 | -1 | nt | nt
CNS(=O)(=O)c1cc(NC(=O)c2cncn2-c2ccccc2)ccc1C | -1 | 3 | 0 | 1 | 1 | -3 | nt | nt
COc1ccc(C)cc1S(=O)(=O)N(CC(=O)NCc1ccc(Cl)cc1)Cc1ccccc1 | 0 | 19 | 9.7* | -1 | -19 | 1 | 31* | 17*
CCCC[C@@H]1CNCCN1CCc1cc(C(F)(F)F)cc(C(F)(F)F)c1 | 0 | 4 | 9.0* | 9 | 16 | 11 | 0 | 0
SMILES | proKLK7 act | ADAM10 inh | ADAM17 inh | PLC-gamma1 inh | sPLA2-III inh | PLCb3 inh | ADAM10 ctr | ADAM17 confirm
CC(=O)OCC(=O)Nc1ccc([N+](=O)[O-])cc1Cl | 0 | 1 | -1 | 0 | 4 | 0 | nt | nt
Cc1ccccc1C1c2[nH]c3ccccc3c2C[C@H]2C(=O)N(C3CCN(Cc4ccccc4)CC3)CC(=O)N12 (stereo partly specified) | 2 | 18 | 8.7* | 1 | -16 | -5 | 26* | 14*
O=C1CC2c3cc(-c4cc5ccccc5o4)ccc3CCN2C(=O)CN1Cc1ccccc1 (stereo unspecified) | -1 | -27 | -4 | -4 | -18 | -7 | nt | nt
CCC1C(=NO)C(CC)C(c2ccccc2)NC1c1ccccc1 (stereo unspecified) | -1 | 16 | 17* | 6 | 3 | -23 | 15 | 10*
Cc1ccc(-c2csc(Nc3ccccn3)n2)cc1 | 0 | 8 | 9.0* | -1 | -6 | -3 | 27* | 16*
Cc1ccccc1-c1nc(S(=O)(=O)c2ccc(Br)cc2)c(NCc2cccnc2)o1 | -4 | 19 | 9.9* | -32 | -28 | -53 | 16 | 25*
CCCCNS(=O)(=O)c1ccc2nc(SCC(=O)Nc3ccccc3Cl)[nH]c2c1 | 0 | 20 | 9.9* | 5 | -74 | -1 | 26* | 12*
CC1CCN(C(=O)CSc2ccc(-c3cccc([N+](=O)[O-])c3)nn2)CC1 | -1 | 4 | 1 | 3 | 0 | -3 | nt | nt
Cc1ccc2nc(N(CCN(C)C)C(=O)c3ccc4c(c3)OCCO4)sc2c1 | 0 | -2 | -1 | 1 | 3 | -4 | nt | nt
CC(C)(NO)/C(=N/O)c1cccs1 | 0 | 8 | 9.2* | 9 | 5 | 12* | 5 | 5
